Screening results as filed in PubChem BioAssay.
TrxR1 substrate: rat thioredoxin reductase 1 substrate activity. O89049. purified TrxR1 substrate turnover, NADPH consumption readout. Potency, µM (highest dose often 114 µM). 0.01% of 390,000 active; note: nearly all actives have a fitted effect of over 50% in size
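Rat TrxR1, dispensed at 90 nM, was prereduced with 400 uM NADPH (final) for 5 min at ~22 deg C, then incubated with compound 15 min before 400 uM selenite. A first-read NADPH fluorescence drop versus no-compound background flagged substrates.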
GALK inhibitor: blocks human galactokinase activity | AID 1868 | 0.007% of 270,000 active | Potency, µM (top dose mostly 57.5 µM), usual class: inhibitors | Purified GALK, Kinase-Glo residual ATP luminescence
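Compounds were pin-transferred into ATP buffer (35 uM final), then GALK plus galactose (5 nM, 100 uM final) was added. After 1 h at room temperature, Kinase-Glo Plus was added and luminescence read after 10 min.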
FBPA coupling cs: coupling enzyme interference in Giardia aldolase counter-screen; activity change, negative = inhibition, % at 58.2 µM, hits read low; 0.67% of 290,000 active; coupling enzyme system counterscreen, AmpLite Red fluorescence; in the data active = activity change below about -30%
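Counterscreen lacking aldolase: glyceraldehyde-3-phosphate coupling-enzyme reagent preincubated 10 min at RT with compound (at 57.5 uM final), then substrate/coupling system with AmpLite Red added; fluorescence read at 525/598 nm after 20 min RT.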
rTrxR1 inhibitor: blocks rat thioredoxin reductase 1 | recombinant rTrxR1, NADPH fluorescence consumption, selenite substrate | Potency, µM (highest dose often 114 µM), usual class: inhibitors | 1% of 390,000 active; note: nearly all actives have a fitted effect of over 65% in size
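Rat TrxR1 (90 nM in the dispensed reagent) was pre-reduced with 400 uM NADPH for 5 min at room temperature, then incubated with compound for 15 min. After 400 uM selenite was added, NADPH fluorescence (Ex 340/Em 450 nm) was followed for 8 min.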
Giardia killer: kills Giardia lamblia; activity change, % at 7.66 µM, hits read low; 0.15% of 340,000 active; Giardia lamblia trophozoite viability; in the data active = activity change below about -80%; inconclusive = between about -30% and that limit;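 note: parasites exposed to compound for two days anaerobically before the ATP read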
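Media and compound were dispensed first, then trophozoites at 100 cells/well; plates sat 48 hrs at 37 deg C without oxygen before ATP luminescence reagent was added and read after 15-30 min at room temperature.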
PI4K2A inh: PI4K2A (human) kinase inhibition; Q9BTU6; purified PI4K2A, ADP-Glo luminescence, 1 h; stronger effect = lower value; activity change, negative = inhibition, % at 76.9 µM; 0.13% of 420,000 active; AID 1346378; in the data active = activity change below about -50%; inconclusive = mostly about -30% to -49%
Target sequence (Q9BTU6 whole entry, looked up): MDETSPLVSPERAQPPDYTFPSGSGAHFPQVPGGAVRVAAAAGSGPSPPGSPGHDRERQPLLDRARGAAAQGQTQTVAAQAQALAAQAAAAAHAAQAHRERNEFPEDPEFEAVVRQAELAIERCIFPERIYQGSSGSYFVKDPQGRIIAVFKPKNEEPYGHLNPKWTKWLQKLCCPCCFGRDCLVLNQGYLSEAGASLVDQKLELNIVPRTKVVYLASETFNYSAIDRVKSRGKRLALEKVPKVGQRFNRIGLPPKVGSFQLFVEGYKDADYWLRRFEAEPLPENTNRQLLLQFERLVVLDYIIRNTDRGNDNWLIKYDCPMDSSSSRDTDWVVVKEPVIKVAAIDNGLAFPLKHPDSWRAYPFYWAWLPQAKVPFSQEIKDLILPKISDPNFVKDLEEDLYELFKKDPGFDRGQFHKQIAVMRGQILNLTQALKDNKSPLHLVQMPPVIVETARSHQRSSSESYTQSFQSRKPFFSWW
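In this quantitative HTS, ADP production by PI4K2A was quantified luminescently after 1 h at ambient temperature; 100 microM adenosine served as plate-quality control.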
Hits are given with their value; [ ] = dose if it differs, or a comment. An excerpt weighted towards active compounds, which were near 1.5% of everything screened. Unless noted, calls come from the whole dose curve; as a rule, active = well fitted curve in the direction sought with a large enough effect; inconclusive = small, poorly fitted or top-dose-only effect, or another doubt; inactive = no such curve, though single readings can be large; an effect the other way counts as inactive or inconclusive.

Results for O=C(Cc1ccccc1Nc1c(Cl)cccc1Cl)OCO/N=[N+](\[O-])N1CCCC1 ?
TrxR1 substrate: inactive; FBPA coupling cs: inactive; rTrxR1 inhibitor: inactive; Giardia killer: inactive

How did O=[N+]([O-])c1ccc(CN2CCN(c3ccc(F)cc3)CC2)o1 do in these assays?
TrxR1 substrate: inactive; GALK inhibitor: inactive; FBPA coupling cs: inactive; rTrxR1 inhibitor: inactive; Giardia killer: inconclusive; PI4K2A inh: inactive

What do the screens show for `Cc1ccccc1Nc1nnc(-c2ccc(C)c(S(=O)(=O)NCC3CCCO3)c2)c2ccccc12` (centres undefined)?
TrxR1 substrate: inactive; rTrxR1 inhibitor: inactive; PI4K2A inh: inactive

How did CCOC(=O)c1cc2c(ccn2C)n1CC(=O)N1CCN(c2ccc(F)cc2)CC1 do in these assays?
TrxR1 substrate: inactive; GALK inhibitor: inactive; FBPA coupling cs: inactive; rTrxR1 inhibitor: inactive; Giardia killer: inactive; PI4K2A inh: inactive

How did O=C(c1ccccc1)C(I)(I)N1CCOCC1 do in these assays?
TrxR1 substrate: inactive[0.0914 µM]; rTrxR1 inhibitor: inactive

Results for COc1ccc(CNc2nc(-c3ccc(N(C)C)cc3)nc3ccccc23)c(OC)c1 ?
FBPA coupling cs: -37

What do the screens show for `COc1ccc(/C=C/C(=O)c2ccc([N+](=O)[O-])o2)cc1OC`?
TrxR1 substrate: inactive; rTrxR1 inhibitor: 14µM; Giardia killer: inactive; PI4K2A inh: inactive

What do the screens show for `Cc1ccnc(NC(c2ccccc2F)c2ccc3cccnc3c2O)c1` (centres undefined)?
TrxR1 substrate: inactive; rTrxR1 inhibitor: inconclusive; PI4K2A inh: inactive

How did Cc1cc(-c2csc(N)n2)c(C)n1Cc1ccco1 do in these assays?
TrxR1 substrate: inactive; GALK inhibitor: inactive; FBPA coupling cs: inactive; rTrxR1 inhibitor: 15.8µM; Giardia killer: inactive; PI4K2A inh: inconclusive

How did O=C(OCc1nc(-c2ccccc2)oc1COC(=O)c1ccco1)c1ccco1 do in these assays?
TrxR1 substrate: inactive; GALK inhibitor: inactive; FBPA coupling cs: inactive; rTrxR1 inhibitor: 3.16µM; Giardia killer: inactive; PI4K2A inh: inactive

What do the screens show for `CCOc1ccc(N)cc1OC`?
TrxR1 substrate: inactive; GALK inhibitor: inactive; FBPA coupling cs: -33; rTrxR1 inhibitor: inactive; Giardia killer: inactive; PI4K2A inh: inactive

How did O=c1c2cc(Br)cc(Br)c2oc2nc3n(c(=O)c12)CCCS3 do in these assays?
GALK inhibitor: inactive; FBPA coupling cs: inactive

What do the screens show for `CN(C)c1c(Cl)cc(/C=C/c2ccnc3ccccc23)cc1Br`?
TrxR1 substrate: inactive; rTrxR1 inhibitor: inactive

What do the screens show for `C/C=C/C=C\C(=O)Nc1cccc(C2=NOC3(C2)C[C@H](C(N)=O)N(C(=O)/C=C/C)C3)c1` (some centres undefined)?
TrxR1 substrate: inactive; GALK inhibitor: inactive; FBPA coupling cs: inactive; rTrxR1 inhibitor: 14µM; Giardia killer: inactive; PI4K2A inh: inactive

What do the screens show for `C=C1C(=O)C=C2CN(C(=O)c3ccccc3)[C@@](Cc3ccc(F)cc3)(C(=O)OC)[C@@H]12`?
TrxR1 substrate: inactive; FBPA coupling cs: inactive; rTrxR1 inhibitor: 8.9µM; Giardia killer: inconclusive; PI4K2A inh: inactive

How did CCN1C(=O)/C(=C/c2ccc(C)o2)N(C)C1=S do in these assays?
TrxR1 substrate: inactive; GALK inhibitor: inactive; FBPA coupling cs: inactive; rTrxR1 inhibitor: 31.6µM; Giardia killer: inactive; PI4K2A inh: inactive

How did O=C1c2ccccc2C(=O)N1c1ccc(O)cc1 do in these assays?
TrxR1 substrate: inactive; rTrxR1 inhibitor: inactive; Giardia killer: inactive

Results for CCCCCCCCCC[n+]1ccc(/C=C/c2c(C)[nH]c3ccccc23)c2ccccc21 ?
TrxR1 substrate: inactive; rTrxR1 inhibitor: inconclusive

Results for CCOC(=O)c1c(-c2ccc(C)o2)csc1NC(=O)CN1CCCCC1 ?
TrxR1 substrate: inactive; GALK inhibitor: inactive; FBPA coupling cs: inactive; rTrxR1 inhibitor: inactive; Giardia killer: inactive; PI4K2A inh: inactive

What do the screens show for `COc1cc(/C=C2\C(=O)N(c3ccccc3)N=C2C)ccc1Oc1ccc([N+](=O)[O-])cc1[N+](=O)[O-]`?
TrxR1 substrate: inactive; GALK inhibitor: inactive; FBPA coupling cs: inactive; rTrxR1 inhibitor: inconclusive; Giardia killer: inactive; PI4K2A inh: inconclusive

How did COc1ccc(C2C(C(C)=O)=C(O)C(=O)N2c2ccc(O)cc2)cc1 (centres undefined) do in these assays?
TrxR1 substrate: inactive; GALK inhibitor: inactive; FBPA coupling cs: inactive; rTrxR1 inhibitor: inactive; Giardia killer: inactive; PI4K2A inh: inactive

What do the screens show for `Cc1ccc(NC(=O)NC2CCCCC2)cc1Cl`?
TrxR1 substrate: inactive; GALK inhibitor: inactive; FBPA coupling cs: inactive; rTrxR1 inhibitor: inactive; Giardia killer: inactive; PI4K2A inh: -71

Results for Cc1cc(Cl)n2c(nc3ccccc32)c1C#N ?
TrxR1 substrate: inactive; GALK inhibitor: inactive; FBPA coupling cs: inactive; rTrxR1 inhibitor: 7.1µM; Giardia killer: inactive; PI4K2A inh: inactive

Results for CCCCN(CC)c1nc(N)c(C#N)c(CC#N)c1C#N ?
TrxR1 substrate: inactive; GALK inhibitor: inactive; FBPA coupling cs: -35; rTrxR1 inhibitor: inactive; Giardia killer: inactive; PI4K2A inh: inactive

How did CCc1ccc2[nH]c(=O)c(CN(Cc3ccc(OC)cc3)Cc3nnnn3CCOC)cc2c1 do in these assays?
TrxR1 substrate: inactive; GALK inhibitor: inactive; FBPA coupling cs: -74; rTrxR1 inhibitor: inactive; Giardia killer: inactive; PI4K2A inh: inactive

Results for COc1ccc([C@]23Cc4cc(C#N)ccc4C(O2)c2c(c4ccc(OC)cc4oc2=O)O3)cc1 ?
FBPA coupling cs: inactive

Results for O=C(CN1C(=O)NC2(CCCCC2)C1=O)Oc1ccc2c(C(F)(F)F)cc(=O)oc2c1 ?
TrxR1 substrate: inactive; rTrxR1 inhibitor: 40µM; Giardia killer: inactive; PI4K2A inh: inactive

Results for C[C@H]1C(=O)N(S(=O)(=O)c2ccccc2[N+](=O)[O-])[C@H]1c1ccc(-c2ccccc2)cc1 ?
TrxR1 substrate: inactive; FBPA coupling cs: inactive; rTrxR1 inhibitor: inconclusive; Giardia killer: inactive

What do the screens show for `O=C(c1ccoc1)N1CCC2(CC1)Oc1ccc(F)cc1C(=O)C21CC(c2ccc(Cl)cc2)=NO1` (centres undefined)?
TrxR1 substrate: inactive; GALK inhibitor: inactive; FBPA coupling cs: inactive; rTrxR1 inhibitor: 71µM; Giardia killer: inactive; PI4K2A inh: inactive

How did Cc1occc1C(=O)NCc1ccc2c(c1)OCO2 do in these assays?
TrxR1 substrate: inactive; GALK inhibitor: inactive; FBPA coupling cs: inactive; rTrxR1 inhibitor: inactive; Giardia killer: inactive; PI4K2A inh: inactive

Results for COc1ccccc1N1CCN(C(=O)c2ccc3c(c2)N(Cc2ccccc2)C(=O)c2ccccc2S3(=O)=O)CC1 ?
TrxR1 substrate: inactive; rTrxR1 inhibitor: inactive; PI4K2A inh: inactive

How did O=[N+]([O-])c1c(NCc2ccccc2)cc(N2CCc3ccccc3C2)c2nonc12 do in these assays?
TrxR1 substrate: inactive[0.0914 µM]; GALK inhibitor: inactive; FBPA coupling cs: -40; rTrxR1 inhibitor: inactive; Giardia killer: inactive; PI4K2A inh: inactive

How did CC1(C)Cc2c(ccc3ccccc23)C2=C(C(=O)N3CCCC3)C(=O)C(=O)N21 do in these assays?
TrxR1 substrate: inactive; GALK inhibitor: inactive; FBPA coupling cs: -45; rTrxR1 inhibitor: inactive; Giardia killer: inactive; PI4K2A inh: inactive
